# The list is not random: actives were taken first. Their share in the collection is about 2.2%.
# TWEAK-Fn14 inh – blocks TWEAK-Fn14 interaction in a reporter cell assay. TWEAK-stimulated Fn14 reporter cells, luciferase luminescence, 8 h. 2% of 360,000 active. inhibition, % at 10 µM. AID 1159606; in the data active = inhibition above about 50%
# HSP90 refold inh – blocks HSP90-mediated luciferase refolding in reticulocyte lysate | 0.91% of 290,000 active | AID 1789 | Rabbit reticulocyte lysate, luciferase refolding luminescence, 3 h | inhibition, % at 5.6 µM;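 active = inhibition above the screen-wide mean plus 3 SD, computed separately per campaign, cut at about 16% in these data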;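 also: 0% = DMSO wells and 100% = 60 µM geldanamycin wells; inhibitors lower the luminescence because luciferase stays unfolded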
# LGR2 antag – Drosophila LGR2 receptor signaling inhibition. HEK293 LGR2, CRE-luciferase, bursicon-stimulated, 4 h. inhibition, % at 9.99 µM. 0.35% of 380,000 active. AID 720647;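 active = drop in luminescence signal, shown as inhibition above about 50% in the replicate tests, limit read from the data, passing the limit was not always enough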;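 also: agonist challenge used bursicon conditioned medium at about half maximal strength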
# TROY signal inh – TROY signaling inhibition | Q293 LMP1-TROYcd NF-kB luciferase reporter, 4 h | inhibition, % at 10 µM | 0.98% of 360,000 active;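 active = compounds whose plate-normalised and pattern-corrected inhibition of the luciferase reporter signal at the single screening dose is 50% or more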
# Active calls of the source: *; nt = no result given.
SMILES,TWEAK-Fn14 inh,HSP90 refold inh,LGR2 antag,TROY signal inh
CC(C)c1ccc(/C=C2\SC(=S)N(CCC(=O)N3CCCCC3CCO)C2=O)cc1 (stereo not drawn),87*,11,-84,65*
COc1ccc(-c2csc(N3C(=N)SCC3=O)n2)cc1,65*,0,nt,38
CCn1c(SCC(=O)N2CCCCCC2)nc2ccccc2c1=O,-7,3,-2,-17
Clc1ccc(-c2csc(=Nc3cccnc3)n2CCCn2ccnc2)cc1Cl,66*,0,nt,46
O=C(NCC[C@@H]1CC[C@@H](NC(=O)C2CCCC2)[C@@H](CO)O1)c1cnccn1,nt,nt,-3,nt
COc1ccc(-c2cn3c(C)c(C(=O)NC(C)(C)C)sc3n2)cc1,-17,45*,-53,-42
COc1ccc([C@H]2CC(=O)C=C(c3ccnc4ccc(Cl)cc34)C2)cc1,52*,nt,10,39
CNC[C@H](CC1CCCCC1)NC[C@H](Cc1ccccc1)NCCC12CC3CC(CC(C3)C1)C2,-43,4,101*,42
COc1ccc(-n2c(Cc3cccn3C)nnc2SCC(=O)Nc2ccccc2OC)cc1,16,-5,1,-1
C[C@H]1CN([C@@H](C)CO)C(=O)c2ccccc2-c2ccccc2CO[C@@H]1CN(C)C(=O)Oc1ccccc1,nt,nt,2,nt
O=S(=O)(c1ccc(-c2csc(Nc3ccc(F)cc3)n2)cc1)N1CCCC1,23,2,5,45
CC(=O)c1ccc(N2CCC(c3cc(-c4ccc(Cl)cc4Cl)n[nH]3)CC2)c([N+](=O)[O-])c1,88*,-4,nt,49
CN(C)CCCNC1=CC(=O)OC12CCCCC2,90*,1,nt,nt
C[C@H]1CN([C@@H](C)CO)C(=O)c2cc(NC(=O)C3CC3)ccc2O[C@@H]1CN(C)Cc1ccc2c(c1)OCO2,nt,nt,4,nt
O=C(c1ccc2oc(CCc3ccccc3)nc2c1)N1CCC(O)CC1,49,8,-40,58*
Fc1ccccc1NC(=S)N/N=C/c1ccccc1Br,28,16*,nt,35
CCn1c(C)cc(C=C2C(=O)c3ccccc3C2=O)c1C,54*,4,-4,31
O=C(CCl)NC1CCCc2ccccc21 (stereo not drawn),50*,-2,8,0
C/C=C/c1ccc([C@H]2[C@H](CO)N(C(=O)COC)[C@H]2CNC(=O)CC)cc1,nt,nt,-1,nt
COc1cccc2c1C(CCCC(=O)O)CCC2 (stereo not drawn),0,nt,2,-3
C[C@H]1CCCCO[C@@H](CN(C)C(=O)Nc2ccc(C(F)(F)F)cc2)[C@@H](C)CN([C@@H](C)CO)C(=O)c2cc(N(C)C)ccc2O1,nt,nt,7,nt
O=C(NCCCSc1ccccc1)c1cc(Cl)ccc1O,55*,-6,3,37
Cc1ccc(-c2nn3c(C)nnc3c3ccccc23)cc1S(=O)(=O)NC(C)c1ccccc1 (stereo not drawn),58*,-1,nt,-8
COc1ccc(CC(=O)N2CCCc3ccccc32)cc1,50*,3,nt,35
Clc1ccc2nc(N3CCCCC3)[nH]c2c1,27,0,-10,-40
SMILES,TWEAK-Fn14 inh,HSP90 refold inh,LGR2 antag,TROY signal inh
COC(=O)Nc1ccc(S(=O)(=O)N2CCCc3ccccc32)cc1,53*,2,nt,28
C[C@H]1Cn2cnc(C(=O)Nc3cccc(Cl)c3)c2C(=O)N1,71*,nt,14,52*
O=C(O)CC/C(=C\c1ccc(N2CCCC2)c([N+](=O)[O-])c1)c1nc2ccccc2s1,4,0,-27,25
O=C(NC1=NCCS1)c1ccc(OCC2CCCO2)cc1 (stereo not drawn),39,9,nt,-16
O=C1N/C(=C/c2cccn2-c2ccc(F)cc2)C(=O)N1Cc1ccccc1F,75*,-1,-13,-27
CCCCC[C@@H](/C=C/C1C(=O)C=C[C@H]1C/C=C\CCCC(=O)OC)OC(C)=O (stereo partly drawn),91*,nt,32,30
C[C@H]1CN([C@@H](C)CO)S(=O)(=O)c2ccc(C#CC3CC3)cc2O[C@@H]1CN(C)C(=O)c1cccnc1,nt,nt,-18,nt
COc1cccc(-n2nc(C#N)c(Cl)cc2=O)c1,29,-2,103*,83*
C[C@H](CO)N1C[C@H](C)[C@H](CN(C)S(=O)(=O)c2ccccc2)Oc2ccc(NC(=O)CCCCCC(=O)Nc3ccccc3N)cc2C1=O,nt,nt,4,nt
COc1ccc2c3c([nH]c2c1)[C@@H](CO)N(CC1CCOCC1)CC31CN(CC2CCOCC2)C1,nt,nt,9,nt
O=C1/C(=C/c2cccnc2)CCc2c1[nH]c1ccccc21,62*,-3,-63,7

# Compound activity (PubChem BioAssay)
